The source made the active and inactive calls.
Assays:
[1] = probe aNog binding to arrayed compounds – biochemical, biotinylated probe, 635/667 nm fluorescence, primary screen (AID 1115); details: small-molecule microarray, higher = more signal;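 note: probe is biotinylated aNog protein used at 0.15 µg/mL for 1 h at 4 C; z-score combines 667 nm fluorescence of each spot with its signal to noise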
[2] = target: Torsin-1A-interacting protein 1 (Homo sapiens) (UniProt Q5JTV8); experiment: compound microarray binding of lysate hLAP1 – cell lysate, small-molecule microarray, COS7 lysate, 635/667 nm fluorescence, primary screen (AID 1116); details: 635 nm fluorescence, higher = more signal
Chain of Torsin-1A-interacting protein 1 (Homo sapiens) (Q5JTV8 whole entry, looked up): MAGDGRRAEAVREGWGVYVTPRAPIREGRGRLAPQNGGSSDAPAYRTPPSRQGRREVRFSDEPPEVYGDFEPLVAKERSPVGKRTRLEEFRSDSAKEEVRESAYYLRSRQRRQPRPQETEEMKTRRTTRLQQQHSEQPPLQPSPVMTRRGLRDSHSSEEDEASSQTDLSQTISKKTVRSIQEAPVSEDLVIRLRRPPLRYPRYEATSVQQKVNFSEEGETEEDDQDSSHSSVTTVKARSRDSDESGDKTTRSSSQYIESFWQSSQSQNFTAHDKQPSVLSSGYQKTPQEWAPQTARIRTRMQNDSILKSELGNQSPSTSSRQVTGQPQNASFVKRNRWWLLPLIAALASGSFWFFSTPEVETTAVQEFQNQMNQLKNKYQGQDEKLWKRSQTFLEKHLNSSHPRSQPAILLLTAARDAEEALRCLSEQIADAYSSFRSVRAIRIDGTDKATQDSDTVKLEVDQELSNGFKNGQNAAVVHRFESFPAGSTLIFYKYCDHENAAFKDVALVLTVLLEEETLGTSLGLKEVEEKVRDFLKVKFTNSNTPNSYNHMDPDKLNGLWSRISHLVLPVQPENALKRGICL

Albumin (Bos taurus) = Albumin (Bos taurus) (UniProt P02769); experiment: compounds binding labelled BSA control protein – biochemical, small-molecule microarray, Alexa647 label, 635/667 nm fluorescence, artefact control for SMM control protein annotation, profiling panel (AID 1118); details: BSA-A647 binding, fluorescence 635 nm, higher = more signal;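 note: score merges 667 nm emission intensity and signal-to-noise per printed compound spot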
Chain of Albumin (Bos taurus) (P02769 whole entry, looked up): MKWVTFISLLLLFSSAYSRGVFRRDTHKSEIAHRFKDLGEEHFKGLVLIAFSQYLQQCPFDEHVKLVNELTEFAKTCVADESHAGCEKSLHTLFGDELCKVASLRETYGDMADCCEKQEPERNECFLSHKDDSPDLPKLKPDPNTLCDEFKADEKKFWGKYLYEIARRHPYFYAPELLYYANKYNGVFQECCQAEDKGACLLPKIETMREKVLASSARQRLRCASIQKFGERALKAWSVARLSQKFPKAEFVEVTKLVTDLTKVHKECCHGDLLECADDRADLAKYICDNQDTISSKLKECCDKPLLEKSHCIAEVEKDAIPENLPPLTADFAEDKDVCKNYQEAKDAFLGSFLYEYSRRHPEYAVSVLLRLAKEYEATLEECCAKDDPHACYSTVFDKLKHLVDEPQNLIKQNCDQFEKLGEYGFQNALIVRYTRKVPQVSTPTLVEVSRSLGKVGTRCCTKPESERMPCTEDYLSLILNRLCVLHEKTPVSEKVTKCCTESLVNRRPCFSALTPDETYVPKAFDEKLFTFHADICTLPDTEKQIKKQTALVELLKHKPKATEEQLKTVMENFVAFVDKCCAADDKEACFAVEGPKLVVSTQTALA

[3] = probe aXIP binding to arrayed compounds – biochemical, NeuroSMM set, 635/667 nm fluorescence, primary screen (AID 1119); details: small-molecule microarray, higher = more signal, called active from +8 up or from −8 down;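 note: probe is the protein aXip251-270 applied at 1 µg/mL to compound-printed slides; binding of probe to printed compounds measured as 667 nm fluorescence plus signal to noise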
[4] = probe aNOTCH3 binding on compound microarray – biochemical, small-molecule microarray, 635/667 nm fluorescence, primary screen (AID 1120); details: higher = more signal;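 note: probe is a biotin-tagged antibody raised against NOTCH3 rather than NOTCH3 protein; score merges spot fluorescence near 667 nm with spot signal to noise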
[5] = probe aNOTCH2 binding on compound microarray – biochemical, small-molecule microarray, 635/667 nm fluorescence, primary screen (AID 1121); details: higher = more signal;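 note: score merges feature fluorescence read at 667 nm with its signal to noise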
[6] = target: Carbonic anhydrase 2 (Homo sapiens) (UniProt P00918); experiment: compounds binding carbonic anhydrase 2 – biochemical, small-molecule microarray, Alexa647-labelled CAII, profiling panel (AID 1122); details: CAII-A647 binding fluorescence, higher = more signal
[7] = COS7 lysate on small-molecule microarray, probe aHis, 635 nm (AID 1123); details: COS7 cell lysate, fluorescence, higher = more signal;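 note: z-score combines 667nm fluorescence intensity with signal-to-noise per printed compound spot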
[8] = probe aLAP1 signal on lysate-treated microarray – cell lysate, small-molecule microarray, COS7 lysate, primary screen (AID 1124); details: probe aLAP1, fluorescence, higher = more signal;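 note: lysate comes from COS7 cells expressing LAP1 and is applied at 0.3 µg/mL; score merges spot fluorescence near 667 nm with signal-to-noise over triplicate slides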
Sam68 (KHDRBS1) = experiment: compounds binding KHDRBS1 protein – biochemical, small-molecule microarray, 635 nm fluorescence, primary screen (AID 1125); details: higher = more signal;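 note: score merges 667 nm channel intensity with signal to noise over triplicate slides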
[9] = system: Chordin-like protein 2 (CHRDL2); experiment: compounds binding chordin-like 2 – biochemical, small-molecule microarray, 635 nm fluorescence, primary screen (AID 1126); details: fluorescence 635 nm, higher = more signal;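 note: printed compound slides probed with Chrdl2 protein at 4 µg/mL for 1 h at 4 C; score merges 667 nm emission intensity with signal to noise over three replicate slides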
[10] = target: Concanavalin-A (Canavalia ensiformis) (UniProt P02866); experiment: compounds binding concanavalin A lectin – biochemical, small-molecule microarray, Alexa647 label, 635 nm, artefact control for SMM control protein annotation, primary screen (AID 1127); details: ConA-A647 binding fluorescence, higher = more signal;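 note: z combines 667 nm emission intensity with signal-to-noise across three replicate slides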
Chain of Concanavalin-A (Canavalia ensiformis) (P02866 whole entry, looked up): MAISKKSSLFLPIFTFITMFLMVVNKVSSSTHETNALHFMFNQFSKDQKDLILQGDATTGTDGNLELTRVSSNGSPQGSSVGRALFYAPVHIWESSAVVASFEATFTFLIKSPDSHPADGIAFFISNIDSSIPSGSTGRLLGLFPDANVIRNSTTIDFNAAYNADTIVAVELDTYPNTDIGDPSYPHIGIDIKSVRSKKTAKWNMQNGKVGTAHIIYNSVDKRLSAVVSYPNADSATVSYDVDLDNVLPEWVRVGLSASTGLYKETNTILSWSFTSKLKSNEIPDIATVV

[11] = compounds binding Alexa647 anti-His antibody – biochemical, small-molecule microarray, 635 nm fluorescence, artefact control for SMM control protein annotation, primary screen (AID 1128); details: higher = more signal;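 note: score merges feature fluorescence with signal-to-noise for each printed compound spot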
[12] = system: Human papillomavirus type 1a E7 protein (residues 1-88); experiment: HPV1a E7 small-molecule binders, primary screen, biochemical, small-molecule microarray, residues 1-88, 635 nm (AID 1129); details: small-molecule microarray binding, fluorescence 635 nm; higher = more signal
[13] = target: Focal adhesion kinase 1 (Homo sapiens) (UniProt Q05397); experiment: PTK2 protein binding on printed compound slides – biochemical, small-molecule microarray, 635/667 nm fluorescence, BSA, DTT, primary screen (AID 1130); details: 635 nm fluorescence, higher = more signal;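 note: composite of spot emission at 667 nm and signal to noise over triplicate slides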
Chain of Focal adhesion kinase 1 (Homo sapiens) (Q05397 whole entry, looked up): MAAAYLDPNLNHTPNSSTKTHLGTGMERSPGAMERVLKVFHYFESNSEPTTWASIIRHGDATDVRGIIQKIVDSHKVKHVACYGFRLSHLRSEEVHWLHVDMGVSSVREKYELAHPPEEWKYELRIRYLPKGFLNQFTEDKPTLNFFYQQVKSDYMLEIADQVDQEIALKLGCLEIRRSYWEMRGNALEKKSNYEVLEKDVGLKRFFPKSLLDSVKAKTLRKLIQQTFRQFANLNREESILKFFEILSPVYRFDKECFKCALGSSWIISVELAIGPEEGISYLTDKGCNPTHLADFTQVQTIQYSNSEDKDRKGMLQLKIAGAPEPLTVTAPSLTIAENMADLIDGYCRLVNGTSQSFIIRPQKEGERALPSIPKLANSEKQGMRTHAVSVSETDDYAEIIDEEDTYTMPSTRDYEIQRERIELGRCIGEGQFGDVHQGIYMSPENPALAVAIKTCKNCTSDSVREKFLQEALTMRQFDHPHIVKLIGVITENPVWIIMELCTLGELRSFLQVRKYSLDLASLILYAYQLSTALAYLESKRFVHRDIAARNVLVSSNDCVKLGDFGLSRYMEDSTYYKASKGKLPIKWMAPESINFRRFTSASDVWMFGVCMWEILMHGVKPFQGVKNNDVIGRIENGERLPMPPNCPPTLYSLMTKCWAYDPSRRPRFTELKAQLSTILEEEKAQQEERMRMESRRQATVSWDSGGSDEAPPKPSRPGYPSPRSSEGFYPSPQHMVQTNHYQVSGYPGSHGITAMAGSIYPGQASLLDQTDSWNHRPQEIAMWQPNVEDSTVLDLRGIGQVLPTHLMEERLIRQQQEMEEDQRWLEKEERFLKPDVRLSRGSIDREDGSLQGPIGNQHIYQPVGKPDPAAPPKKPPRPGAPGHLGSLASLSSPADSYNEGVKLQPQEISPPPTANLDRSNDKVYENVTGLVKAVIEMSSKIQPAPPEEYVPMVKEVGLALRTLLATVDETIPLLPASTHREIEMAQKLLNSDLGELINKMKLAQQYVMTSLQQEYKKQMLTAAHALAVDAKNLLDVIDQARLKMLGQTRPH

[14] = system: Fibrinogen (Alexa647-labelled); experiment: Alexa647-fibrinogen binding to printed small molecules – biochemical, small-molecule microarray, 635/667 nm fluorescence, artefact control for SMM control-protein annotation, profiling panel (AID 1131); details: fibrinogen-A647 binding fluorescence, higher = more signal;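 note: z-score merges 667 nm fluorescence with per-spot signal-to-noise over triplicate slides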
[15] = target: Follistatin (Homo sapiens) (UniProt P19883); experiment: FST protein binding to printed compounds – biochemical, small-molecule microarray, 635/667 nm fluorescence, primary screen (AID 1132); details: 635 nm fluorescence, higher = more signal
Chain of Follistatin (Homo sapiens) (P19883 whole entry, looked up): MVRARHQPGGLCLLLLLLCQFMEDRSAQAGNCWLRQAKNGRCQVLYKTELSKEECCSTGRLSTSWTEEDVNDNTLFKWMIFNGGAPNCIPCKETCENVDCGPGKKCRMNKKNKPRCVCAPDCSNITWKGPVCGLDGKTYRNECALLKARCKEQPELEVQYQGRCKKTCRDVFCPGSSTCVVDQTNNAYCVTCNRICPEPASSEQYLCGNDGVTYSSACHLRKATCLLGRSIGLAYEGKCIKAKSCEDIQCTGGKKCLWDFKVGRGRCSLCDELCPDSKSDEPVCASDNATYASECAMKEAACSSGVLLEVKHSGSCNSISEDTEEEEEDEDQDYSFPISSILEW

[16] = target: Fibroblast growth factor 2 (Homo sapiens) (UniProt P09038); experiment: basic fibroblast growth factor binding to printed compounds – biochemical, small-molecule microarray, 635/667 nm fluorescence, primary screen (AID 1133); details: FGF2, fluorescence 635/667, higher = more signal
Chain of Fibroblast growth factor 2 (Homo sapiens) (P09038 whole entry, looked up): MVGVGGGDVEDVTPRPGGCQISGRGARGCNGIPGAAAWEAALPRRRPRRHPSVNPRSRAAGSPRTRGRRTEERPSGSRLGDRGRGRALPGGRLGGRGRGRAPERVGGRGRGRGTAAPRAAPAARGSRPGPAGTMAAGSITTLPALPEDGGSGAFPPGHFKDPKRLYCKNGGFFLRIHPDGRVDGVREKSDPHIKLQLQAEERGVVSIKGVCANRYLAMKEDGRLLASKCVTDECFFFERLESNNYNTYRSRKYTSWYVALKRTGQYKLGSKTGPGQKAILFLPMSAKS

[17] = JC-1 mitochondrial potential readout, lung cancer cells – cell-based, A549, JC-1 fluorescence, basal, 24 h, 100 nL, profiling panel (AID 1138); details: higher = more signal;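 note: A549 lung adenocarcinoma cells under basal conditions with no added stimulus; test concentration not given here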
Lefty1 = Lefty1 protein binding to printed compounds – biochemical, small-molecule microarray, 635/667 nm fluorescence, primary screen (AID 1139); details: fluorescence 635/667, higher = more signal

| Structure (SMILES) | composite z-score [1] | composite z-score [2] | composite z-score (Albumin (Bos taurus)) | composite Z-score [3] | composite z-score [4] | composite z-score [5] | composite z-score [6] | composite z-score [7] | composite z-score [8] | composite z-score (Sam68 (KHDRBS1)) | composite z-score [9] | composite z-score [10] | composite z-score [11] | composite z-score [12] | composite z-score [13] | composite z-score [14] | composite z-score [15] | composite z-score [16] | z-score [17] | composite z-score (Lefty1) |
| --- | --- | --- | --- | --- | --- | --- | --- | --- | --- | --- | --- | --- | --- | --- | --- | --- | --- | --- | --- | --- |
| O=C1O[C@H](c2ccccc2)[C@H](c2ccccc2)N2[C@H]1[C@@H](C(=O)Nc1nc3ccccc3s1)[C@]1(C(=O)Nc3ccc(C#CCCO)cc31)[C@H]2c1ccccc1OCCO | 1.3 | 1.26 | 0.596 | 0.231 (inactive) | 0.0695 | -0.0155 | 0.671 | 2.43 | 0.849 | 1.31 | -0.0204 | 1.18 | 1.42 | 1.2 | 0.705 | 0.89 | 1.09 | 0.479 | -1.93 | 0.287 |
| CC(C)[C@@H](C(=O)O)n1cc(-c2ccccn2)nn1 | -0.195 | 0.539 | 0.69 | 0.516 (inactive) | -0.146 | 0.0571 | 0.525 | 0.708 | 0.242 | 0.522 | -0.119 | 0.556 | 2.19 | 1.08 | 0.113 | 0.811 | -0.0164 | 0.712 | 1.88 | 0.0234 |
| [N-]=[N+]=NCc1ccccc1C[C@]1(C(=O)NCc2ccccc2)N=C(c2ccc(OCCCO)cc2)O[C@H]1c1ccccc1 | 0.682 | 1.31 | 0.992 | 0.945 (inactive) | 0.2 | 0.139 | 0.396 | 1.85 | 1.45 | 1.16 | -1.4 | 1.09 | 1.67 | 1.18 | 0.445 | 0.813 | -0.257 | -0.0593 | 0.488 | -1.17 |
| COCCCNC(=O)[C@@]1(CCS(=O)(=O)c2ccccc2)N=C(c2ccc(OCCCO)cc2)O[C@H]1c1ccccc1CN=[N+]=[N-] | 0.64 | 0.732 | 0.91 | 0.582 (inactive) | 0.448 | 0.0763 | 0.528 | 2.3 | 0.561 | 1.22 | -0.308 | 1.12 | 2.56 | 1.21 | 1.17 | 0.989 | 1.4 | 1.53 | 0.579 | 0.578 |
| C=C1C=C(Br)C2(OCCCO2)[C@H]2OC12 (stereo not given in full) | -0.491 | -0.0068 | -0.888 | 2.51 (inactive) | 0.0642 | -0.148 | -0.128 | -0.529 | -0.0289 | -0.404 | 0.646 | -0.71 | -1.16 | -0.315 | 0.0354 | -1.01 | 0.442 | 0.245 | 0.939 | 0.743 |
| CC(C)[Si](C#C[Si](C(C)C)(C(C)C)C(C)C)(O[C@H](C)c1cn([C@H](C)c2ccccc2)nn1)C(C)C | 0.444 | 0.245 | -0.0001 | -0.097 (inactive) | -0.122 | -0.0632 | 0.66 | 0.386 | -0.13 | 1.16 | 0.0747 | 0.927 | 0.467 | 0.796 | 0.768 | 0.179 | 0.465 | 0.261 | 1.8 | 0.751 |
| C=C(COC)C(=O)CC[C@H](OC(=O)c1cccnc1)c1cccc(OCCO)c1 | 0.958 | 1.49 | -0.197 | -0.19 (inactive) | 0.53 | 0.156 | 0.608 | 0.613 | 0.123 | 0.579 | 0.601 | -0.0509 | -0.107 | 0.0325 | 0.481 | -0.09 | 0.896 | 1.57 | 1.39 | 1.05 |
| O=C1c2ccccc2[C@](Cc2ccccc2I)(C(=O)O)[C@H](c2ccc(CO)cc2)N1Cc1ccccc1Cl | 0.195 | 0.957 | 0.953 | 1.61 (inactive) | -0.014 | -0.0633 | 0.608 | 2.24 | 1.07 | 1.3 | -0.912 | 0.944 | 1.99 | 1.19 | 1.04 | -0.113 | 0.0645 | -0.354 | 0.712 | 0.0911 |
| CC(C)N1CC=CC23O[C@@H]4/C=C\CCCOC(=O)C4[C@H]2C(=O)N(CCCO)[C@@H]3C1=O (stereo not given in full) | 0.0824 | -0.0239 | -1.17 | 1.73 (inactive) | -0.249 | -0.125 | 0.962 | -0.0009 | -0.745 | -0.594 | -1.72 | -0.564 | -0.936 | -1.26 | -0.134 | -1.72 | -0.995 | -1.23 | 1.25 | -1.42 |
| C=CCN1C(=O)[C@]2(O[C@H](CCn3cc([C@H](O)c4ccccc4)nn3)[C@@H]([Si](C)(C)c3ccc(OC)cc3)[C@@H]2C)c2cc(N3CCOC3=O)ccc21 | -0.176 | 0.525 | 0.318 | 0.2 (inactive) | -0.272 | -0.201 | 0.521 | 0.8 | 0.0004 | 0.745 | -0.526 | 0.804 | 1.13 | 1.13 | 0.783 | 0.811 | -0.447 | -0.408 | 1.89 | -0.351 |
| CC(C)NC(=O)[C@@H]1c2ccccc2C(=O)N(Cc2cc(F)cc(C(F)(F)F)c2)[C@H]1c1ccc(CO)cc1 | 0.27 | 0.0026 | -0.448 | 0.115 (inactive) | -0.402 | -0.111 | 0.741 | 1.34 | -0.126 | -0.096 | -0.556 | -0.94 | -0.905 | -0.194 | 0.434 | -1.41 | -1.12 | -0.612 | 2.84 | -1.89 |
| CC(C)CCC[C@@H](C)[C@H]1CC[C@@]2(C)C3=C(CC[C@]12C)[C@@]1(C)CC[C@H](OC(=O)CCl)C(C)(C)C1CC3 (stereo not given in full) | 0.0983 | 0.247 | 0.256 | 0.222 (inactive) | 0.183 | -0.0829 | 0.153 | 0.555 | -0.0674 | 0.404 | 0.549 | 0.47 | -0.107 | 0.708 | 0.272 | 0.649 | 0.409 | 0.363 | 1.35 | 0.327 |
| O=C1O[C@H](c2ccccc2)[C@H](c2ccccc2)N2[C@H]1[C@@H](C(=O)NC[C@H](O)c1ccccc1)[C@]1(C(=O)Nc3ccc(C#CC4(O)CCCCCC4)cc31)[C@H]2c1ccc(O)cc1 | 0.528 | 1.08 | 0.647 | 0.601 (inactive) | 0.246 | -0.0404 | 0.359 | 0.892 | 1.07 | 1.33 | 0.233 | 1.12 | 1.23 | 0.843 | 0.333 | 0.574 | 1.31 | 1.01 | -0.105 | 0.873 |
| CCOC(=O)C[C@H]1[C@H](OC(=O)Cc2ccc3c(c2)OCO3)[C@@H](NC(=O)c2ccc3ccccc3c2)c2cc(OCCCO)ccc2N1C(=O)c1ccc2ccccc2n1 | -0.171 | 1.15 | 0.661 | -0.102 (inactive) | 0.0349 | -0.0523 | 0.371 | 0.77 | 0.562 | 0.826 | -0.318 | 0.356 | 0.0303 | 0.731 | -0.339 | 0.774 | 0.197 | 0.334 | 2.55 | 0.37 |
| [N-]=[N+]=NCc1ccccc1C[C@@]1(C(=O)NCc2ccccc2)N=C(c2ccc(OCCCO)cc2)O[C@@H]1c1ccccc1 | 0.868 | 0.595 | 0.825 | 0.109 (inactive) | 0.0562 | -0.0389 | 0.28 | 0.86 | -0.401 | 0.474 | -1.01 | 0.266 | 1.87 | 1.13 | 0.621 | 0.483 | 0.327 | -0.165 | 1.79 | -0.698 |
| CCCCCCC#C[Si](O[C@H](c1ccccc1)c1cn(Cc2ccccc2)nn1)(C(C)C)C(C)C | -0.183 | 0.523 | 0.0774 | 0.131 (inactive) | -0.0918 | -0.182 | 0.273 | 0.0604 | 0.155 | 0.458 | 0.187 | 0.132 | 0.254 | 0.262 | -0.326 | -0.418 | 0.126 | 0.594 | 4.41 | 0.806 |

From PubChem BioAssay
